Experimental data taken from PubChem BioAssay (EPA / NIEHS).
Several values for one entry are separate records, joined by “and”; a condition that tells them apart may be missing. Equal entries are not always repeated. Some structures have more than one record in an assay (separate samples or runs), and their calls can disagree. Activity calls are given as the source filed them. Rule for the calls: active = hit-call score of the fitted dose curve at least 0.9, where 1 is the maximum; inactive = score below 0.9.

Legend:
[1] = read-out: Monokine induced gamma interferon (MIG), CXCL9 (gene 4283); test: BSK_hDFCGF_MIG: BioMAP Diversity Plus: hDFCGF Assay for Monokine induced gamma interferon (MIG) Biomarker Activity (AID 2283063); details: primary human foreskin fibroblasts; actives raise or lower the signal
Summary of the method: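 ELISA read-out of MIG from primary human dermal fibroblasts 24 h post-dosing. Gain or loss of signal fitted bidirectionally, DMSO as baseline.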

[2] = read-out: Matrix Metallopeptidase 1 (MMP1), MMP1 (gene 4312); test: BSK_hDFCGF_MMP1: BioMAP Diversity Plus: hDFCGF Assay for Matrix Metallopeptidase 1 (MMP1) Biomarker Activity (AID 2283064); details: primary human foreskin fibroblasts; actives raise or lower the signal
Summary of the method: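 hDFCGF primary fibroblasts (human foreskin); chemical added; 24 h; MMP1 by ELISA; bidirectional fit vs DMSO.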

[3] = read-out: Vascular cell adhesion molecule 1 (VCAM1), VCAM1 (gene 7412); test: BSK_hDFCGF_VCAM1: BioMAP Diversity Plus: hDFCGF Assay for Vascular cell adhesion molecule 1 (VCAM1) Biomarker Activity (AID 2283065); details: primary human foreskin fibroblasts; actives raise or lower the signal;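 for AC50: VCAM-1 protein level quantified by ELISA after 24 h chemical exposure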
Summary of the method: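 Primary human foreskin fibroblasts (hDFCGF system) were dosed with chemical and VCAM-1 was measured by ELISA 24 h later. Bidirectional curve fitting used DMSO as negative control and activity baseline.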

[4] = read-out: Plasminogen activator inhibitor-1 (PAI1), SERPINE1 (gene 5054); test: BSK_hDFCGF_PAI1: BioMAP Diversity Plus: hDFCGF Assay for Plasminogen activator inhibitor-1 (PAI1) Biomarker Activity (AID 2283066); details: primary human foreskin fibroblasts; actives raise or lower the signal
Summary of the method: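 Human foreskin fibroblasts in the hDFCGF system were dosed with compound for 24 h; PAI-1 was quantified by ELISA. Bidirectional curve fitting used DMSO as negative control and baseline.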

[5] = read-out: Intercellular Adhesion Molecule 1 (ICAM1), ICAM1 (gene 3383); test: BSK_KF3CT_ICAM1: BioMAP Diversity Plus: KF3CT Assay for Intercellular Adhesion Molecule 1 (ICAM1) Biomarker Activity (AID 2283067); details: primary human keratinocytes with fibroblasts; actives raise or lower the signal
Summary of the method: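 Human keratinocyte plus foreskin fibroblast primary co-culture was exposed to chemical for 24 h. ICAM-1 was then quantified by ELISA, and the data were fit bidirectionally against DMSO as the negative control and baseline.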

[6] = read-out: Interferon-gamma inducible Protein 10 (IP10), CXCL10 (gene 3627); test: BSK_KF3CT_IP10: BioMAP Diversity Plus: KF3CT Assay for Interferon-gamma inducible Protein 10 (IP10) Biomarker Activity (AID 2283068); details: primary human keratinocytes with fibroblasts; actives raise or lower the signal
Summary of the method: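 ELISA read-out of IP-10 after 24 h chemical dosing of human skin primary co-culture (keratinocytes, foreskin fibroblasts). Gain or loss of signal relative to DMSO, bidirectional curve fit.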

[7] = BSK_KF3CT_SRB: Viability Assessment in the BioMAP Diversity Plus: KF3CT Assay (AID 2283069); details: primary human keratinocytes with fibroblasts;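 note: total protein by sulforhodamine B staining as a cytotoxicity measure; read 24 h after compound addition; fitted for both signal gain and loss against DMSO baseline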
Summary of the method: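 Keratinocytes co-cultured with foreskin fibroblasts (human primary); chemical added, 24 h; fix 10% TCA, stain 0.1% SRB, A560. Bidirectional fit vs DMSO.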

[8] = read-out: Interleukin-1 alpha (IL1a), IL1A (gene 3552); test: BSK_KF3CT_IL1a: BioMAP Diversity Plus: KF3CT Assay for Interleukin-1 alpha (IL1a) Biomarker Activity (AID 2283070); details: primary human keratinocytes with fibroblasts; actives raise or lower the signal
Summary of the method: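 Chemicals were dosed onto co-cultured human keratinocytes and foreskin fibroblasts, IL-1a was quantified by ELISA at 24 h, and activity was fitted in both directions relative to DMSO controls.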

[9] = read-out: TIMP metallopeptidase inhibitor 2 (TIMP2), TIMP2 (gene 7077); test: BSK_KF3CT_TIMP2: BioMAP Diversity Plus: KF3CT Assay for TIMP metallopeptidase inhibitor 2 (TIMP2) Biomarker Activity (AID 2283071); details: primary human keratinocytes with fibroblasts; actives raise or lower the signal
Summary of the method: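 Human primary keratinocyte/foreskin fibroblast co-culture dosed with chemical and sampled at 24 h. TIMP-2 levels quantified by ELISA; bidirectional fitting against DMSO negative control as baseline.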

[10] = read-out: Transforming growth factor beta 1 (TGFb1), TGFB1 (gene 7040); test: BSK_KF3CT_TGFb1: BioMAP Diversity Plus: KF3CT Assay for Transforming growth factor beta 1 (TGFb1) Biomarker Activity (AID 2283072); details: primary human keratinocytes with fibroblasts; actives raise or lower the signal
Summary of the method: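 Human keratinocyte plus foreskin fibroblast primary co-culture, dosed with chemical for 24 h. TGF-b1 quantified by ELISA. Activity fitted bidirectionally against DMSO negative control as baseline.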

[11] = read-out: C-C motif chemokine 2 (Homo sapiens) (UniProt P13500); test: BSK_KF3CT_MCP1: BioMAP Diversity Plus: KF3CT Assay for Monocyte Chemoattractant Protein 1 (MCP1/CCL2) Biomarker Activity (AID 2283073); details: primary human keratinocytes with fibroblasts; actives raise or lower the signal
Summary of the method: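 Human keratinocyte plus foreskin fibroblast primary co-culture exposed to chemical for 24 h. MCP-1 levels measured by ELISA. Bidirectional curve fitting relative to DMSO negative control as baseline.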

[12] = read-out: Matrix Metallopeptidase 9 (MMP9), MMP9 (gene 4318); test: BSK_KF3CT_MMP9: BioMAP Diversity Plus: KF3CT Assay for Matrix Metallopeptidase 9 (MMP9) Biomarker Activity (AID 2283074); details: primary human keratinocytes with fibroblasts; actives raise or lower the signal;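 for AC50: MMP9 protein level quantified by ELISA in the co-culture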
Summary of the method: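 Human keratinocyte/foreskin fibroblast co-culture; compound added; 24 h; MMP-9 by ELISA; bidirectional fit vs DMSO baseline.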

[13] = read-out: urokinase plasminogen activator (uPA), PLAU (gene 5328); test: BSK_KF3CT_uPA: BioMAP Diversity Plus: KF3CT Assay for urokinase plasminogen activator (uPA) Biomarker Activity (AID 2283075); details: primary human keratinocytes with fibroblasts; actives raise or lower the signal
Summary of the method: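 ELISA readout of uPA, analyzed for signal gain or loss relative to DMSO, from a human primary keratinocyte–foreskin fibroblast co-culture measured 24 h after chemical treatment.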

CD40, CD40 (gene 958) = test: BSK_LPS_CD40: BioMAP Diversity Plus: LPS Assay for CD40 Biomarker Activity (AID 2283076); details: primary human HUVEC with PBMC; actives raise or lower the signal
Summary of the method: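 Primary human umbilical vein endothelial cells co-cultured with peripheral blood mononuclear cells, LPS-stimulated, were dosed with chemical and read 24 h later. CD40 levels were measured by ELISA and fitted bidirectionally against DMSO as negative control and baseline.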

[14] = read-out: E-selectin (Homo sapiens) (UniProt P16581); test: BSK_LPS_Eselectin: BioMAP Diversity Plus: LPS Assay for Eselectin Biomarker Activity (AID 2283077); details: primary human HUVEC with PBMC; actives raise or lower the signal
Summary of the method: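 Human umbilical vein endothelial cells co-cultured with peripheral blood mononuclear cells under LPS stimulation; E-selectin measured by ELISA 24 h after chemical dosing. Activity fitted bidirectionally against DMSO as negative control and baseline.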

[15] = read-out: Interleukin-8 (IL8), CXCL8 (gene 3576); test: BSK_LPS_IL8: BioMAP Diversity Plus: LPS Assay for Interleukin-8 (IL8) Biomarker Activity (AID 2283078); details: primary human HUVEC with PBMC; actives raise or lower the signal
Summary of the method: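 Human umbilical vein endothelial cells co-cultured with PBMC were stimulated with LPS; IL-8 levels were measured by ELISA 24 h after chemical dosing. Activity was fitted bidirectionally against DMSO as negative control and baseline.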

[16] = BSK_LPS_SRB: Viability Assessment in the BioMAP Diversity Plus: LPS Assay (AID 2283079); details: primary human HUVEC with PBMC;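 note: total protein by sulforhodamine B absorbance as a cytotoxicity measure; measured one day after compound addition; fitted in both directions against DMSO so loss or gain of signal counts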
Summary of the method: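 Human umbilical vein endothelial cells co-cultured with PBMC (LPS system) were dosed for 24 h. Total protein was stained with 0.1% sulforhodamine B after 10% TCA fixation, read at 560 nm, and fitted bidirectionally against DMSO baseline.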

[17] = read-out: Interleukin-1 alpha (IL1a), IL1A (gene 3552); test: BSK_LPS_IL1a: BioMAP Diversity Plus: LPS Assay for Interleukin-1 alpha (IL1a) Biomarker Activity (AID 2283080); details: primary human HUVEC with PBMC; actives raise or lower the signal
Summary of the method: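 Human umbilical vein endothelial cells co-cultured with peripheral blood mononuclear cells were LPS-stimulated and exposed to test chemicals for 24 h. IL-1 alpha was quantified by ELISA, with bidirectional curve fitting against DMSO as the negative control and baseline.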

[18] = read-out: Monocyte Chemoattractant Protein-1 (MCP1), CCL2 (gene 6347); test: BSK_LPS_MCP1: BioMAP Diversity Plus: LPS Assay for Monocyte Chemoattractant Protein-1 (MCP1) Biomarker Activity (AID 2283081); details: primary human HUVEC with PBMC; actives raise or lower the signal;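 for AC50: secreted MCP-1 protein quantified by ELISA in culture supernatant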
Summary of the method: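 HUVEC plus PBMC co-culture (human primary cells, LPS system) exposed to test chemical for 24 h; MCP-1 measured by ELISA. Bidirectional curve fitting against DMSO baseline; parallel SRB total-protein staining flags overt cytotoxicity.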

[19] = BSK_LPS_PGE2: BioMAP Diversity Plus: LPS Assay for Prostaglandin E2 (PGE2) Biomarker Activity (AID 2283082); details: primary human HUVEC with PBMC; actives raise or lower the signal
Summary of the method: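 HUVEC plus PBMC co-culture stimulated with LPS; secreted PGE2 quantified by ELISA 24 h after chemical dosing. Activity fitted bidirectionally against DMSO as negative control and baseline; parallel SRB total-protein staining served as cytotoxicity check.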

Measured: AC50

E-selectin (Homo sapiens), sequence (P16581 whole entry, looked up): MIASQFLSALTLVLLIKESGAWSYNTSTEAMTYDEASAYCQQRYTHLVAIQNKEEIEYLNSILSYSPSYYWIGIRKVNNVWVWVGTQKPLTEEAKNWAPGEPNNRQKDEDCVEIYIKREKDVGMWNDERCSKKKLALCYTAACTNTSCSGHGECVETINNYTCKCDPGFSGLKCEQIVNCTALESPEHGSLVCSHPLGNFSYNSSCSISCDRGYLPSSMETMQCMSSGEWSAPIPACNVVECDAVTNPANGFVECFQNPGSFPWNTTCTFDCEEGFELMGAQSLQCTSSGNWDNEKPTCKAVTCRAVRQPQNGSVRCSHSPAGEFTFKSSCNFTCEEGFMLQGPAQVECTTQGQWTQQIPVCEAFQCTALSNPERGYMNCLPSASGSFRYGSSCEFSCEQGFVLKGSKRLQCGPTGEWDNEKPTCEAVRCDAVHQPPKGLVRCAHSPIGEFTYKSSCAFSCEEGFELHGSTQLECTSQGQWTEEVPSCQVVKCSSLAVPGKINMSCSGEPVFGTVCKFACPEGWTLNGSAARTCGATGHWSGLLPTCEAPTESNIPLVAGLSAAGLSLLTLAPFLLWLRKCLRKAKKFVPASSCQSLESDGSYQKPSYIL

CCC(C)(C)C1CCC(O)CC1 (stereo not given)
active: [6] 32.8 µM
inactive: all other assays above

OCCC(F)(F)C(F)(F)C(F)(F)C(F)(F)C(F)(F)C(F)(F)C(F)(F)C(F)(F)F
active: [1] 18 µM and 17.8 µM | [2] 17.9 µM and 17 µM | [3] 16.1 µM and 12.8 µM | [4] 12.8 µM | [6] 15.7 µM | [7] 18.1 µM and 14.5 µM | [8] 17.3 µM and 9.96 µM | [9] 19.9 µM and 14.6 µM | [12] 13.6 µM and 12.2 µM | [13] 17.1 µM and 19.1 µM | CD40, CD40 (gene 958) 30.6 µM and 29.1 µM | [14] 40 µM and 30 µM | [15] 30 µM | [18] 30.8 µM and 21.8 µM
inactive: [1] | [2] | [3] | [4] | [6] | [7] | [8] | [9] | [10] | [12] | [13] | CD40, CD40 (gene 958) | [14] | [15] | [18] | [19]
